Screens as filed in PubChem.
HepG2 viability = qHTS for Inhibitors of TGF-b: Cytotox Counterscreen; Potency, µM (top dose mostly 46.1 µM), actives largely listed as cytotoxic; AID 588856, 2011; HepG2 CAGA-GFP viability, ATP luminescence, 18 h; 0.76% of 410,000 active
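HepG2 CAGA-GFP cells (1000/well, DMEM with 1% FBS) received compound, then TGF-beta at 500 pg/mL final, and were incubated 18 hours at 37 degrees C. Viability was read by CellTiter-Glo luminescence. Media-only wells were set as complete cell-killing and DMSO as no toxicity.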
IL1B secr inh = qHTS for Inhibitors of Inflammasome Signaling: IL-1-beta AlphaLISA Primary Screen; THP-1 LPS/ATP IL-1B secretion, AlphaLISA, 16 h; hits give low values; AID 743279, 2014; 4.7% of 360,000 active; activity change, % at 57.5 µM; in the data active = activity change below about -50%; inconclusive = mostly about -30% to -49%
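THP-1 cells pretreated 1 hr with compounds (up to 57.5 uM final), then stimulated with LPS (250 ng/mL final) plus ATP (1.25 mM final); secreted IL-1B measured by AlphaLISA after 16 hr, decreased signal indicating inhibition.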
DT40 TDP1 no CPT = qHTS for Inhibitors of human tyrosyl-DNA phosphodiesterase 1 (TDP1): qHTS in cells in absence of CPT; 15% of 420,000 active; Potency, µM (series often up to 46.2 µM), most hits filed as inhibitors; AID 686978, 2013; DT40 Tdp1-/- hTDP1 cells, no CPT, ATP luminescence, 48 h; note: nearly all actives have a fitted effect of over 55% in size
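Seeded 400 DT40-hTDP1 cells/well (vehicle DMSO, no 20 nM CPT); pinned compounds; ≥48 hr at 37 °C; CellTiter-Glo luminescence as viability measure.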
TGFb SMAD3 inh = qHTS for Inhibitors of TGF-b; HepG2 CAGA-GFP TGF-b/SMAD3 reporter, GFP fluorescence, 18 h; TGF-beta stimulated, 500 pg/mL final; 1.2% of 410,000 active; Potency, µM (highest dose often 46.1 µM), most hits filed as inhibitors; AID 588855, 2011; note: nearly all actives have a fitted effect of over 65% in size
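HEPG2 CAGA-GFP cells (1000/well, DMEM with 1% FBS) were pre-incubated 2 h at 37 degrees C, given compound by pin tool, then stimulated with TGF-beta at 500 pg/mL final for 18 h before per-cell GFP fluorescence imaging.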
DT40 TDP1 CPT = qHTS for Inhibitors of human tyrosyl-DNA phosphodiesterase 1 (TDP1): qHTS in cells in presence of CPT | chicken DT40 Tdp1-/-;hTDP1 cells + 20 nM CPT, ATP luminescence, 48 h | Potency, µM (top dose mostly 46.2 µM), usual class: inhibitors | 12% of 420,000 active | AID 686979, 2013; note: nearly all actives have a fitted effect of over 55% in size
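Cell growth measured by CellTiter-Glo luminescence after a minimum 48 h, 37 C compound exposure with 20 nM CPT in Tdp1-knockout DT40 cells stably expressing hTDP1, seeded 400/well; qHTS titration format.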
TDP1 inh = qHTS Assay for Inhibitors of Tyrosyl-DNA Phosphodiesterase (TDP1); AID 485290, 2010; recombinant TDP1, AlphaScreen DNA substrate cleavage; 0.28% of 350,000 active; Potency, µM (titrated, usually from 130 µM), most hits filed as inhibitors; Tyrosyl-DNA phosphodiesterase 1 (Homo sapiens), Q9NUW8; note: nearly all actives have a fitted effect of over 40% in size
Target sequence (Q9NUW8 whole entry, looked up): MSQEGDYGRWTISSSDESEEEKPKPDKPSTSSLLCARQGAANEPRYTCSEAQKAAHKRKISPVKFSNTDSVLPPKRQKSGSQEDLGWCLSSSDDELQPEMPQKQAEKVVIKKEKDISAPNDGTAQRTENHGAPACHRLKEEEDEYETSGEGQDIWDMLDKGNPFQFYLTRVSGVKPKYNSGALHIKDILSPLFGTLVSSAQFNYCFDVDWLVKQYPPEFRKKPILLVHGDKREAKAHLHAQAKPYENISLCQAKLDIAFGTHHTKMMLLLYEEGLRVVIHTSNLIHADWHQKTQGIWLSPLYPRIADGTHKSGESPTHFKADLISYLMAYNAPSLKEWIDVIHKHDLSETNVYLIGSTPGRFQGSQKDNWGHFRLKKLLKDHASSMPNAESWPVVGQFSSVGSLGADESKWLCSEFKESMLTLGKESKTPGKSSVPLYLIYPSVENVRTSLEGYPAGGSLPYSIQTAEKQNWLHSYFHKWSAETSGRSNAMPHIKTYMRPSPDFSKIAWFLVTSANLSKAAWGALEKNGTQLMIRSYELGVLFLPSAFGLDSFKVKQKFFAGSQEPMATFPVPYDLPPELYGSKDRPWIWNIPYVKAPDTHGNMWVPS
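Recombinant human Tdp1 (E. coli-expressed, 1 nM final) preincubated with compounds 15 min at room temperature, then 5'-biotin/3'-phosphotyrosine-FITC DNA substrate (15 nM final) added for 5 min. AlphaScreen beads (10 ug/ml final) added 10 min; cleavage lowers signal.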
A number is an active result; – = inactive; ? = inconclusive; · = no result shown; ! = not confirmed by another sample; [ ] = another dose, or the depositor's remark. Shown are actives, neighbours in structure and some others; about 18% of the full set was active somewhere. Unless noted, calls come from the whole dose curve; as a rule, active = well fitted curve in the direction sought with a large enough effect; inconclusive = small, poorly fitted or top-dose-only effect, or another doubt; inactive = no such curve, though single readings can be large; an effect the other way counts as inactive or inconclusive.

SMILES	HepG2 viability	IL1B secr inh	DT40 TDP1 no CPT	TGFb SMAD3 inh	DT40 TDP1 CPT	TDP1 inh
Cc1cccc(C)c1OCC(=O)N/N=C/c1ccc2c(c1)OCO2	–	–	3.66µM	–	2.91µM	–
COC(=O)c1cc2sc(Cl)cc2n1Cc1nc(-c2ccccc2C)oc1C	–	·	–	–	–	–
Clc1ccc2nc(CN3CCCc4ccccc43)cn2c1	–	-78	18µM	–	13µM	–
CC(=O)NCCC(=O)Nc1cc(S(=O)(=O)N2CCOCC2)ccc1Oc1ccccc1	–	–	–	–	–	–
COc1cc(C=CC(=O)OCC=Cc2ccc3c(c2)OCO3)cc(OC)c1OC	–	–	?	–	?	·
CCOC(=O)c1c(-c2ccccc2)oc2ccc(OCC(O)CNCCN(C)C)cc12 (stereo not given)	14µM	-103	?	?	16µM	·
COc1ccc(/C=N/NC(=O)c2cccnc2)cc1COc1ccc([N+](=O)[O-])c(C)c1	–	·	4.1µM	–	3.7µM	–
Cc1cc2ccccn2c1C(=O)c1cc([N+](=O)[O-])cc([N+](=O)[O-])c1	–	–	–	–	–	–
O=C(Nc1cccc(C(=O)OCc2cc(=O)n3nc(C4CC4)sc3n2)c1)c1ccc(F)cc1	–	·	–	–	–	–
O=C(OCC(=O)N1CCCC1)c1c2c(nc3ccccc13)CCCCC2	–	–	?	–	?	–
Cc1ccc(NC(=O)CN2CCCC2c2cccs2)cc1S(=O)(=O)N1CCCCC1 (stereo not given)	–	–	23µM	?	18µM	–
Cc1cc(N2C(=O)[C@@H]3[C@H](C2=O)[C@@H]2C[C@H]3C(Br)C2Br)no1 (stereo not given in full)	–	–	–	–	–	–
Cc1ccc(S(=O)(=O)Nc2ccccc2C(O)c2ccccc2)cc1 (stereo not given)	–	–	18µM	?	?	·
COc1cccc(NC(=O)Cn2c(CCC(=O)O)ccc2-c2ccc(C)cc2)c1	16µM	–	–	?	–	–
COc1cccc(CN(C)C(=O)COc2ccc(C(=O)c3ccc(Cl)cc3)cc2)c1OC	–	–	23µM	–	?	–
CC(=O)N1c2ccc(S(=O)(=O)NCCC(=O)NC3CCCC(C)C3C)cc2CC1C (stereo not given)	–	-52	?	?	–	–
Cc1cc(NC(=O)CCC(=O)N(CC(=O)NCC2CCCO2)c2ccc(F)c(Cl)c2)no1 (stereo not given)	–	–	–	–	–	–
Nc1nc(-c2ccccc2)c(N=Nc2ccccc2Cl)s1	–	-64	16µM	?	–	–
Cc1cc(C)nc(NC(=O)CSc2nn(-c3ccccc3)c(=S)s2)n1	–	–	?	–	–	·
CCCCCCCCN=C(N)c1ccc(C(=O)OCC2CCCCC2)cc1	·	·	·	·	·	–
S=c1[nH]nc(-c2ccco2)n1-c1ccc(Br)cc1	–	–	–	–	–	·
CCOC(=O)c1ccc(NC(=O)c2c(C)nn(-c3ccc(F)cc3)c2-n2cccc2)cc1	–	·	·	–	·	–
COc1ccc(C(=O)CCN(C)C)c2ccccc12	–	·	2.8µM	6.3µM	1.3µM	·
N#Cc1nccnc1S(=O)(=O)c1cccs1	–	-98	1µM	?	0.65µM	–
O=C(OCC(=O)N1CCN(C(=O)c2ccco2)CC1)c1cn(-c2ccccc2)nc1-c1ccccc1	–	-62	?	–	?	–
SMILES	HepG2 viability	IL1B secr inh	DT40 TDP1 no CPT	TGFb SMAD3 inh	DT40 TDP1 CPT	TDP1 inh
COc1ccc(-c2nc3c4ccccc4n(CC(=O)N4CCN(c5ccc(F)cc5)CC4)c(=O)n3n2)cc1	–	·	–	–	–	–
CCN(CC)c1ccc(NC(=O)CSc2n[nH]c(-c3ccco3)n2)cc1	–	–	23.1µM	–	?	–
Cc1noc(C)c1S(=O)(=O)N(C)C[C@@H]1OCc2cnnn2CCCC(=O)N([C@@H](C)CO)C[C@H]1C	–	–	–	–	–	·
Cc1n(Cc2ccccc2)c2ccccc2[n+]1Cc1ccccc1	–	-72	0.73µM	?	1.2µM	·
COc1ccccc1-c1cc(C(F)(F)F)nc(S(=O)(=O)CCCC(=O)O)n1	–	-87	?	18µM	14µM	–
COc1ccc(-c2nc(Cn3c(SCc4ccc(F)cc4)nc4ccncc43)c(C)o2)cc1OC	–	–	20.6µM	?	?	–
CC(C)CNC(=O)CCSc1nc(-c2ccc3c(c2)OCO3)cc(C(F)(F)F)n1	–	·	·	–	·	–
O=C(CSc1cccc2cccnc12)Nc1ccc(S(=O)(=O)N2CCOCC2)cc1	–	-101	?	?	?	·
O=C(NC1CCCCC1)c1ccc(-c2cn[nH]c2)c2ccoc12	–	–	16.4µM	–	23.1µM	·
COCCCn1c(SCC(=O)Nc2ccc(F)cc2)nc2c(sc3ccccc32)c1=O	–	·	5.8µM	–	15µM	–
Cc1ccc(C(=O)Nc2cc3[nH]c(=O)oc3cc2C)cc1	–	–	–	?	–	·
CC1(C)CC(N=c2cc(-c3ccccc3)oc3ccc(Cl)cc23)CC(C)(C)N1	16µM	-102	5.8µM	?	5.2µM	–
O=C(c1ccc(=O)oc1)N1CCCc2ccccc21	–	–	16µM	–	?	18µM
CC1CC1C(=O)N(C)CC(=O)Nc1cccc(F)c1 (stereo not given)	–	–	–	–	–	–
N#CC(=C(O)COC(=O)CCC1CCCCC1)c1nc2ccccc2[nH]1	–	-98	5.2µM	–	5.8µM	·
Nc1nc(Nc2ccccc2F)sc1C(=O)c1ccc(Cl)cc1	–	·	?	?	?	–
Cc1ccc(N(C(=O)Cn2nnc(-c3cccs3)n2)C(C(=O)NC2CCCC2)c2ccncc2)cc1 (stereo not given)	–	–	21µM	–	23µM	–
CN1CCC(N(C)C(=O)/C=C/c2cn(-c3ccccc3)nc2-c2cccs2)CC1	–	-90.7	23.1µM	?	?	–
Clc1ccc(CN2CCC(c3ccccc3)CC2)cc1	–	–	?	–	?	·
O=C(COc1ccccc1F)Nc1ccc(S(=O)(=O)NCc2ccco2)cc1	–	–	18.4µM	–	?	–
CCN1CCC[C@H]1CNC(=O)c1c(OC)ccc(Br)c1OC	–	–	30µM!	–	33µM!	–
